We go through 40 sequences from the supplement of paper PMC6555819.

The experiment relates to PPARg DBDmut:RXRa IVT, anti-PPARg (DBD mutation: PPARg1 K132A/R137A, NR concentration 270 nM, RXRa partner concentration 90 nM). Nature of the experiment: PBM binding z-score (relative to random genomic background probes); higher = stronger binding; sequences stand for … in GC…GCGATTGACAGCGTAGAATGAAGG
The method, boiled down: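 For binding z-scores, the reference was random background probes on custom Agilent 4×180K protein-binding microarrays. These arrays were incubated 1 h with ligand-free nuclear receptor dimers in PBS pH 7.4, 2% milk, 0.02% Triton X-100, 1 mM DTT, 0.2 mg/mL BSA and 0.4 mg/ml salmon testes DNA. Fluorescence was scanned after antibody detection of each partner (one per run) and regression-normalized.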
CCGACTGGGGAAAAGGTTACCATACTCAGTACGA: the PBM binding z-score was -0.258. The value for CAAACGAGGGCATGAGTTGATAGCAAATGCCGAT was 0.524; that for TTACCAAAGTGAGCTGAGGTCGTTGATCCAACTC was -0.436; that for TCGAGTAGGTTAGTGGCATTCAGAATGGCGTCGA was -1.08. For the sequence CCAGACAGGTGAGAAGGTAATTCAGCCTCGATTA, the PBM binding z-score is -0.0729. For CGTCCAAGGTCAGCAGGTCAGTGTAAGCGACGTG, the PBM binding z-score is -0.32. The value for GCAGACAGGTGAAACGAAGGTAACTCAGGGTGGC was 0.0896. The figure for GCGATTGGGGCATCAGCAGGTTACCATAACTTAA is -0.746. The sequence CCTTACGGGTCACTCCGGGTTATAGCATCGGAGT came in with a PBM binding z-score of 0.27. The sequence CCTAGCAGGCCTATCTGGGTCACTCAAGGCTTGA displayed a PBM binding z-score of -0.467. The sequence ACTCGGAGCACAAAGGTCAGAGCTACGCCAGTGA came in with a PBM binding z-score of -0.286. The figure for AGAGTGAGGTTAAGATCAGGGAAACAGAATACAT is 0.929; for CAAACTAGGTCGCGAAAGGTCAAAGTCGAATGAC it is 1.26.

CAAACTAGGTCTAAGGTCAAAGTCGAGCCAACCA gave a PBM binding z-score of 1.31. The figure for GATACAGGGTCAAGGCCAGAGTTCGCGTATTGAT is 0.606; for CCTACTAGGCCACGAAAGGTCATTGATTCAGTGA it is 0.693.

In turn, AGAATGAGGTTAAGATCAGGGACACAGAATACAT yielded a PBM binding z-score of 1.64. As to TCTTGTAGATCTAGCAGGTTAAGAAAGCCTGAGT, the PBM binding z-score is 0.126. CCGAGTAGGTTATAGGGCATTCAGGCAACGGTGA came in with a PBM binding z-score of 0.108.

Sequence TAGCCTAGGTCTTTCAGGGGCCAGTATAGAAAGC yielded a PBM binding z-score of -0.836. As to CCTGGTAGGTCAATGGTCAGCTAAAGCAGCTCGC, the PBM binding z-score amounted to 0.462. Turning to CCTACTGTGCCAAGGTCATTGATCAGTCAAAGCA, the PBM binding z-score was -0.148.

TCTCGTTGGTCAAAGGTCACACACTCGAAATGCG came in with a PBM binding z-score of 0.705.

Take TAGCCTAGGTCATTGGGCCACTATAGTACGCATC: the PBM binding z-score stood at 0.0417. The sequence TAGCCTAGGTCATTCAGTGGCCAGTATAGAAAGC had a PBM binding z-score of 0.204. As for TGAATGAGGTTATAAGATGAGGGAACGTTGCAAA, the PBM binding z-score amounted to 0.967.

With CAAACTAGGCCAAAGGTCAAAGTCGAGCCAACCA, the PBM binding z-score was determined as 2.58. On to GCAGGCAGGTGAAACGCAGGTAACTCAGGGTGGC, for which the PBM binding z-score was -1. CTCGAAAGGTCGGTTGAGGTTAGTATACGGATAA came in with a PBM binding z-score of 0.234. The value for CCAACTAGGTCAAGGACAGTGAATCTCCGCACGC was 1.93; that for CCGACTGGGGCATAAAGGTTACCATACCATCCGG was -0.548. On to ACTAGTTGGTCAGCTGAGGTCAGACACAATTCGG, for which the PBM binding z-score was 0.583. The figure for AGTCAAAGTTCATCTAGGTACCGTAAGATATGCT is 2.26; for CCGACAGGGGCAAAGGTTACCATACTCAGTACGA it is -0.209. The sequence CCTATTGGGCCATTCAGAGGTCATTGATCATATG came in with a PBM binding z-score of 0.246.

Turning to CCTATTAGTTGACCCTAAGGGCAACCGAAGCTCG, the PBM binding z-score turned out to be 0.412. On to AGTCAAAGTTCCCTAGGTAACGTAAGATTCAGCT, for which the PBM binding z-score was -0.729.

In the case of TGTAGCAGGCCAGAGGGTCACTCAAGAGGTACGG, the PBM binding z-score was -0.559.

The sequence TAGCCTTGGTCAGATCGGGCCAGTATACGCTATA yielded a PBM binding z-score of -0.203. In turn, ATCCCTAGGTAAAGTTCAGTGAAAGATCGATAGA gave a PBM binding z-score of 0.372.
